The test system of the assay is HL-60(TB) leukemia. The experiment in a line: NCI-60 one-dose screen, 48 h (100 = growth as untreated, 0 = no growth, -100 = all killed). Particulars: 10 µM unless noted.

Compounds without any hit were thinned out: in the full panel of roughly 83,000, 20% have a hit.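 Treatment: one concentration, 48 hours, 96-well format. Scoring: percent growth, with anything below 10 considered active.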 A number with no mark means an inactive call. Calls of active or inactive are those of the source.

Consider `COc1cc(Nc2ccnc(NCCCNc3ccnc4cc(Cl)ccc34)n2)cc(OC)c1`, for which the growth was -76.9% (active).

Regarding `Cc1cc(Nc2ncc(Cl)c(Nc3ccccc3S(=O)(=O)C(C)C)n2)c(OC(C)C)cc1C1CCNCC1`, the growth was -65% (active).

With `COc1ccc2c(c1)c(-c1nc(-c3cn(C)c4ncccc34)cs1)cn2CCN`, the growth is 55.7%.

In the case of `Cc1cc2c(C(C)C)c(O)c(O)c(C=NCCCCC(=O)O)c2c(O)c1-c1c(C)cc2c(C(C)C)c(O)c(O)c(C=NCCCCC(=O)O)c2c1O`, the growth was 42.6%.

With `Cc1cccc2c(NCCN(C)C)c3cccc(C(=O)NCCN(C)C)c3nc12`, the growth is -8.73% (active).

As to `COc1cc(C(O)C2C(=O)OCC2C2(c3ccc4c(c3)OCO4)SCCCS2)cc(OC)c1OC` (stereo not given), the growth is 91.8%.

As for `Cc1ccc(S(=O)(=O)N(CCc2ccc(Cl)cc2)S(=O)(=O)c2ccc(C)cc2)cc1`, the growth is 85.3%.

As to `Clc1ccccc1CNc1c2ccccc2nc2ccccc12`, the growth was 13.6%.

On to `NC(N)=N/N=C/c1ccccc1`, for which the growth is 99.5%.

For `O=C(CCl)N1c2ccccc2Oc2ccc3ccccc3c21`, the growth is -0.539% (active).

Regarding `CO[C@H]1/C=C/O[C@@]2(C)Oc3c(C)c(O)c4c(c3C2=O)C(=O)C(/C=N/N(c2ccccc2)c2ccccc2)=C(NC(=O)/C(C)=C\C=C\[C@H](C)[C@H](O)[C@@H](C)[C@@H](O)[C@@H](C)[C@H](OC(C)=O)[C@@H]1C)C4=O`, the growth was -12.5% (active).

In the case of `O=C1/C(=C/c2ccc([N+](=O)[O-])s2)Oc2ccc(Cl)cc21`, the growth is -20.6% (active).

As to `O=C(/C=C/CN1CCOCC1)Nc1cc2c(Nc3cccc(Cl)c3F)ncnc2cc1OCCOC(F)F`, the growth is 89.5%.

For the compound `CC1(C)C(=O)/C(=C\c2ccc(C(F)(F)F)cc2)C[C@]2(C)[C@H]3CC[C@@H]4[C@H]5[C@H](C(=O)/C=C/c6ccc(C(F)(F)F)cc6)CC[C@]5(CO)CC[C@@]4(C)[C@]3(C)CC[C@@H]12`, the growth is 92%.

Consider `COc1cc(/C=C2\CN(C(=O)CCN3CCC(=NO)CC3)C/C(=C\c3cc(OC)c(OC)c(OC)c3)C2=O)cc(OC)c1OC`, for which the growth was -27.9% (active).

On to `COc1ccc(Cl)c(Nc2nc3ccccc3nc2NS(=O)(=O)c2cccc(NC(=O)C(C)(C)N)c2)c1`, for which the growth is 32.6%.

In the case of `COc1ccc(C(=NN=C(N)N)c2ccc(OC)cc2)cc1`, the growth is 15.5%.

In the case of `CCN1CCN(c2cc(C)nc(NCc3cc(Nc4ccnc5cc(Cl)ccc45)ccc3F)n2)CC1`, the growth was 95.7%.

For `COc1ccc(-c2nc3ccc(-c4nc5ccc(N6CCN(c7ccccc7)CC6)cc5[nH]4)cc3[nH]2)cc1OC`, the growth is 16.1%.

Consider `COc1cccc(-c2nc3sccn3c2-c2ccnc(NCCCNS(=O)(=O)c3c(Cl)cccc3Cl)c2)c1`, for which the growth was 17.9%.

As for `CNc1nc2c(s1)C(c1cccc(F)c1)CC(=O)N2` (stereo not given), the growth was 97.5%.

Take `CN(C)[C@@H]1C(=O)C(C(=O)NCc2nc3[nH]cnc(=S)c3[nH]2)=C(O)[C@@]2(O)C(=O)C3=C(O)c4c(O)cccc4[C@@](C)(O)[C@H]3C[C@@H]12`: the growth was 4.14% (active).

Consider `C#C[C@H]1CCCCCC1O` (stereo not given in full), for which the growth was 96.1%.

On to `Cc1c[nH]c(=O)n(Cc2nnc(CCC(=O)c3nc4ccccc4[nH]3)o2)c1=O`, for which the growth is -0.434% (active).

In the case of `Cc1nc2ccccc2n1CC1C(=O)NC(=O)NC1=O`, the growth is 102%.

Consider `Nc1c(C(=O)Nc2cccc(Br)c2)sc2nc3c(cc12)C(=O)CCC3`, for which the growth is 49.7%.

With `COc1cc(-c2n/c(=C\c3c(O)[nH]c4cc(Cl)ccc34)cc3c2=Nc2ccccc2-3)cc(OC)c1OC`, the growth is 89.6%.

Turning to `C[C@@H]1CC[C@@H]2[C@@H]1[C@H](OC(=O)/C=C/c1ccccc1)[C@]1(C3CCCCC3)C[C@@H](NC(=O)CO)[C@@]2(C)O1`, the growth was 104%.

`O=c1[nH]c(NCc2ccccc2)nc2nc(Nc3ccc(NC(=S)Nc4ccccc4)cc3)nc(-c3ccc(O)cc3O)c12`: the growth is 98.4%.

In the case of `COc1ccc(/C(C)=C(\c2ccc(Cl)cc2)c2ccc(OCCN3CCCCCC3)cc2)cc1F`, the growth is -15.4% (active).

With `c1cn2cc(-c3ccc4ncn(C5CCCCC5)c4c3)nc(-c3ccc4c(c3)ncn4C3CCCCC3)c2n1`, the growth is -42.2% (active).

Take `Cc1cc(N)ccc1-c1ccc(N)cc1C`: the growth was 84.6%.

As for `O=C(/C=C\c1ccccc1Cl)c1ccccc1`, the growth is 110%.

`O=C1/C(=C/c2ccc(O)cc2)Oc2ccc(Cl)cc21`: the growth is 81%.

For `Clc1ccc2c(NCCCn3cnc4c(N5CCCC5)nc(Cl)nc43)ccnc2c1`, the growth is 81.6%.

Take `Clc1ccc(/C=C/c2ccccn2)c(Cl)c1`: the growth was 86%.

Take `N#CCc1csc(Cc2ccccc2)n1`: the growth is 95.7%.

For `CCN(CC)CCCC(C)Nc1cc(-c2ccc(C(F)(F)F)cc2)c(C#N)c2nc3ccccc3n12` (stereo not given), the growth is -59.8% (active).

Consider `Cn1cc(C=O)c2ccccc21`, for which the growth is 92.8%.

As to `CCN(CC)c1ccc(/C=N/NC(=O)C[N+](C)(C)C)cc1`, the growth was 35.5%.

For the compound `Cc1cnc2nc(-c3ccc(N(C)C)cc3)cn2c1`, the growth is 90.7%.

As for `CN1CCN(Cc2ccc(NC(=O)c3cncc(C#Cc4c(N)ncc5ccc(F)cc45)c3)cc2C(F)(F)F)CC1`, the growth is 17.4%.

Consider `COc1ccc(C(=O)c2cc3c(N)c(C(=O)Nc4cccc(Cl)c4)sc3nc2C)cc1`, for which the growth is -45.3% (active).

`Cc1cc(N(CCNc2ccnc3cc(Cl)ccc23)Cc2ccc3c(c2)OCO3)nc(N2CCN(C)CC2)n1`: the growth was -57.8% (active).

On to `Cc1ncc(C(=O)Nc2ccc(CN3CCN(C)CC3)c(C(F)(F)F)c2)cc1C#Cc1cnc(N)c2ccc(C#N)cc12`, for which the growth is 13.2%.

`COc1cccc2c1C(=O)c1c(O)c3c(c(O)c1C2=O)C[C@@](O)(C(=O)CO)C[C@@H]3O[C@H]1C[C@H](N)[C@@H](O)[C@H](C)O1`: the growth was 3.13% (active).

On to `O=c1cc(Cl)nc2ccccn12`, for which the growth was 92.9%.

With `CCCCCN1C=C/C(=C\C(=O)N2CCCc3ccccc32)c2ccccc21`, the growth was 54.8%.

`CCCCCCCCC(=O)OCCCC(CCC(CCC1CCCO1)OC(=O)CCCCCCCC)OC(=O)CCCCCCCC` (stereo not given): the growth is 89%.

For the compound `COc1ccc(C(c2ccc(OCCN(C)C)cc2)c2cc3ccccc3c3ccccc23)cc1` (stereo not given), the growth was 3.59% (active).

`O=C1Nc2ccccc2C12C=C(c1ccccc1)Nc1c2c(-c2ccccc2)nn1-c1ccccc1` (stereo not given): the growth was 5.77% (active).

As for `C[C@H]1[C@H](C)CC[C@]2(C(=O)N3CCN(C)CC3)CC[C@]3(C)C(=CC[C@@H]4[C@@]5(C)C/C(=C/c6ccco6)C(=O)C(C)(C)[C@@H]5CC[C@]43C)[C@H]12`, the growth was -39.1% [100 µM] (active).

Take `CCOC(=O)Nc1cc2c(c(N)n1)N=C(c1ccccc1)CO2`: the growth was -0.963% (active).

`COc1nc2ccc(C)cc2cc1-c1nc2c(cnn2-c2ccccc2)c(=O)[nH]1`: the growth is 50.1%.

On to `CCOC(=O)c1ccccc1SC(C[N+](=O)[O-])c1ccccc1` (stereo not given), for which the growth is 89.7%.

`COC(=O)[C@]12CC[C@@H](C)[C@H](C)[C@@H]1C1=CC[C@@H]3[C@@]4(C)C(C=O)=C[C@@](C)(CO)[C@@H]4[C@H](O)C[C@@]3(C)[C@]1(C)CC2`: the growth was -14.4% (active).

Regarding `N#CC(=S)Nc1ccc(Cl)c(Cl)c1`, the growth is 8.99% (active).

Consider `O=[N+]([O-])c1ccc(CO)cc1`, for which the growth was 96.7%.

Consider `COC(=O)c1cc(N=C2NC(=O)/C(=C/C=C/c3ccccc3)S2)ccc1O`, for which the growth is -0.749% (active).

With `COc1cc(NCCC2CCCCN2)c2ncccc2c1OC` (stereo not given), the growth is 0.805% (active).

Regarding `CC(=O)Nc1nc(C)c(C(=O)N/N=C/N2CCCCC2)s1`, the growth is 131%.

For `NS(=O)(=O)Oc1ccc(-c2sc3cc(O)ccc3c2C(=O)c2ccc(OCCN3CCCCC3)cc2)cc1`, the growth was 47.7%.

As for `CCC(N)(C(=O)O)c1ccc(F)cc1` (stereo not given), the growth is 87.1%.

Take `COc1cc2cc(Oc3ccc(NC(=O)Nc4cc(C(F)(F)F)cc(C(F)(F)F)c4)cc3)c(C)nc2cc1OCCN1CCCCC1`: the growth is -2.13% (active).

In the case of `O=C(O)CN1C(=O)c2cccc3cccc(c23)C1=O`, the growth was 118%.

On to `Cc1ccc(C)c(-n2c(-c3ccc(Br)cc3)csc2=NC(=O)c2ccccc2F)c1`, for which the growth is -21.6% (active).

Consider `COc1ccc(/C=N/C2=C(C#N)C(c3ccc(OC)cc3)c3ccc4ccccc4c3O2)cc1` (stereo not given), for which the growth is 63.4%.

Regarding `NC(=O)c1ccc[n+](CC(=O)N2CCN(c3cc4c(cc3F)c(=O)c(C(=O)O)cn4C3CC3)CC2)c1`, the growth was 106%.

On to `Brc1ccc2[nH]cc(-c3cncn3CCc3ccccc3)c2c1`, for which the growth is 39.3%.

As for `COC(=O)c1ccc(NC(=O)CCl)cc1`, the growth is 81.6%.

Consider `Cc1c(O)c(O)cc2c3c(oc12)CC(c1ccc2c(c1)OCO2)CC3=O` (stereo not given), for which the growth was 73.7%.

With `Cc1ccc(NC(=O)c2ccccc2Cl)cc1`, the growth is 86.1%.

As for `O=C(O)CCCN1C(=O)/C(=C/c2cn(-c3ccccc3)nc2-c2ccc([N+](=O)[O-])cc2)SC1=S`, the growth is 83.4%.

As for `C=CCN=C1NC(=O)/C(=C/c2cc(C(C)(C)C)c(O)c(C(C)(C)C)c2)S1`, the growth is 54.3%.

Regarding `Nc1ncnc2c1c(-c1cccc(OCc3ccccc3)c1)cn2C1CC(CN2CCC2)C1` (stereo not given), the growth is -51.5% (active).

With `CC(=O)c1c(Nc2cccc(F)c2)[nH]c2c(Cl)cc(Cl)c(Cl)c2c1=O`, the growth is -36.5% (active).

On to `CN(C)c1ncc(C#Cc2c(F)cccc2F)c2ccccc12`, for which the growth is 59.9%.

As for `O=C(C=C=Nc1ccccc1)C(=O)N=C=Cc1ccccc1`, the growth was -26% (active).

`c1ccc(Nc2nc3c(s2)CCc2c[nH]cc2-3)nc1`: the growth is 2.15% (active).

For the compound `N=C(N)c1ccc(-c2ccc(-c3ccc(Cl)cc3)s2)s1`, the growth is -58.6% (active).

(Values after PubChem BioAssay (NCI).)
